High-throughput results deposited in PubChem by Center for Chemical Genomics, University of Michigan.
Rows were chosen to be rich in hits. Some 0.86% of all compounds tested hit in one or more screens of this group.
CDC25B CDK2 inh: human CDC25B-CDK2/CyclinA binding inhibition; P30305+P24941; 0.72% of 94,000 active; HTRF CDC25B-CDK2/CyclinA binding, anti-His/anti-Flag; hits give high values; AID 1259370; z-score (test concentration not listed); in the data active = z-score above about 3.2
TAR Tat displ: HIV-1 TAR-Tat binding disruption | z-score (test concentration not listed) | AID 1259389 | 0.6% of 100,000 active | HIV-1 TAR RNA, Tat peptide displacement FRET; hits give high values; active = z-score of 3 or more in at least 2 runs
An asterisk follows results filed as active.

O=C(CSc1nc2ccccc2c(=O)[nH]1)NCc1ccc2c(c1)OCO2 was read as TAR Tat displ 14*.
`Cc1ccc(/C(O)=C2/C(=O)C(=O)N(CC3CCCO3)C23C(=O)N(C)c2ccccc23)cc1F` (stereo unspecified) gave CDC25B CDK2 inh 0.18 and TAR Tat displ 16*.
`CC(=O)Oc1ccc(C2Nc3ccc(C)cc3C3C=CCC32)c(OC(C)=O)c1` (stereo unspecified) gave CDC25B CDK2 inh 0.59 and TAR Tat displ -5.2.
Screening CC1C(=O)N2CCCc3cc(S(=O)(=O)NCc4cccs4)cc1c32 (stereo unspecified) returned TAR Tat displ 0.35.
CC(C)Nc1cc(N2CCCCC2)c2noc3c2c1C(=O)c1ccccc1-3 was read as CDC25B CDK2 inh -1.2 and TAR Tat displ 0.79.
For NS(=O)(=O)c1ccc(Nc2cc(-c3ccco3)cs2)cc1 the results were CDC25B CDK2 inh 17*.
Screening Oc1ccccc1CNc1nc2c(s1)CCc1ccccc1-2 returned CDC25B CDK2 inh -1.5 and TAR Tat displ 1.1.
`CN1C2=C(C(=O)CC(C)(C)C2)C(c2cccs2)C2=C1CC(C)(C)CC2=O` gave CDC25B CDK2 inh 16*.
`NC1(C(=O)O)CCCCC1` gave CDC25B CDK2 inh -1.7.
COc1cc(NC(=O)CSc2nnc3c4c5c(sc4ncn23)CCCC5)ccc1Cl was read as CDC25B CDK2 inh -1.1 and TAR Tat displ 1.8.
For O=c1ccc2cc(O)c(O)cc2o1 the results were TAR Tat displ 25*.
For O=C(Nc1cccc(Cl)c1)c1cnc2sc3c(n2c1=O)CCCC3 the results were TAR Tat displ 1.2.
`COc1ccc(Nc2ncnc3sc(C(=O)O)c(C)c23)cc1OC` gave TAR Tat displ 35*.
For COC(=O)C1C(=O)C2=C(CC1C)NC(C)=C(C(=O)OC(C)C)C2c1ccc(-c2ccccc2)cc1 (stereo unspecified) the results were CDC25B CDK2 inh 0.07 and TAR Tat displ 2.6.
COc1cccc2c1OC(c1cccc(Cl)c1)N1N=C(c3cccnc3)CC21 (stereo unspecified) was read as CDC25B CDK2 inh -2.5.
For OC(COc1cccc2cccnc12)Cn1c2ccccc2c2ccccc21 (stereo unspecified) the results were CDC25B CDK2 inh -0.9 and TAR Tat displ -1.6.
Screening COc1cc(NC(=O)C(C)CS(=O)(=O)c2ccc3c(c2)NC(=O)C(C)S3)cc(OC)c1 (stereo unspecified) returned TAR Tat displ 15*.
Screening O=C(NC1CC1)c1ccc2cccc(O)c2n1 returned TAR Tat displ 1.7.
Screening O=C(CCCn1c(=O)c2cccn2c2cccnc21)NCCCN1CCCC1=O returned TAR Tat displ 1.4.
`CNC(=O)Nc1ncc(C)nc1C` gave CDC25B CDK2 inh -2.4.
Nc1cc2c(=O)c3cc(Cl)cc(Cl)c3[nH]c2c2c1C(=O)c1ccccc1C2=O was read as CDC25B CDK2 inh 10*.
`Cc1ccc(CN(C(=O)Cc2coc3ccc(C)cc23)C2CCS(=O)(=O)C2)cc1` (stereo unspecified) gave CDC25B CDK2 inh -2.4 and TAR Tat displ 2.8.
`CN1CCc2nc3sc(C(=O)c4ccc(Cl)cc4)c(N)c3cc2C1` gave CDC25B CDK2 inh 19* and TAR Tat displ -6.5.
Screening COC(=O)C1=C(C(=O)OC)SC(=C2C(=S)C(C)(C)Nc3ccc(OC)cc32)S1 returned CDC25B CDK2 inh -6.5 and TAR Tat displ 1.3.
N#Cc1c(N)nc2c(c1N)C(C(C#N)C#N)c1cc(Br)ccc1O2 (stereo unspecified) was read as CDC25B CDK2 inh 7*.
`CC(C)C(=O)N(c1cc2sc(=O)oc2c2ccccc12)S(=O)(=O)c1cccs1` gave CDC25B CDK2 inh 7* and TAR Tat displ 0.5.
CC(Cc1ccc(O)c(O)c1)C(C)Cc1ccc(O)c(O)c1 (stereo unspecified) was read as TAR Tat displ 6.2*.
`Cc1ccc(-n2nnc(-c3nc(-c4ccc(Cl)cc4)no3)c2N)c(C)c1` gave TAR Tat displ 1.1.
N#CC1=C2SCN(Cc3ccccc3)CN2C(=O)CC1c1ccc(Br)cc1 (stereo unspecified) was read as CDC25B CDK2 inh -0.18 and TAR Tat displ -2.3.
`CC1=C(C#N)C(=O)NC(=O)/C1=C\c1ccc(-c2ccccc2)o1` gave CDC25B CDK2 inh -5.6.
`COc1cc2c(cc1OC)C1=C(C#N)CN(CCc3ccccc3)CN1CC2` gave CDC25B CDK2 inh 2.1 and TAR Tat displ 0.19.
`Cc1cc2cc(CNS(=O)(=O)c3ccc(Cl)cc3)ccc2n1C` gave CDC25B CDK2 inh -0.34.
For Cc1ccc(Cl)c2c1NC(=O)C2(O)CC(=O)c1ccc(F)cc1 (stereo unspecified) the results were CDC25B CDK2 inh -1.6 and TAR Tat displ 0.59.
O=C(O)CSc1ccc(F)cc1 was read as TAR Tat displ 0.74.
Screening COc1ccc(C2CC(=O)N3CN(c4ccc(Cl)cc4)CSC3=C2C#N)c(OC)c1 (stereo unspecified) returned CDC25B CDK2 inh 6* and TAR Tat displ 0.43.
Screening CNC[C@H](O)c1ccc(O)c(O)c1 returned CDC25B CDK2 inh -1.7.
Screening O=c1[nH]cc(Cl)cc1Cl returned CDC25B CDK2 inh 6.4*.
For Cc1nc2ccccn2c(=O)c1Cc1nnc(SCC(=O)Nc2ccc(Cl)cc2)n1C the results were CDC25B CDK2 inh -0.52 and TAR Tat displ -0.6.
`Cc1cc(=O)oc2cc(O)cc(O)c12` gave TAR Tat displ 1.2.
Cc1ccc(S(=O)(=O)Nc2ccc3c(c2)ncn3-c2ccccc2)cc1 was read as CDC25B CDK2 inh -0.26.
Screening CCc1cc2c(cc3c(=O)n(CC(=O)NCCC4=CCCCC4)ncn32)s1 returned CDC25B CDK2 inh -0.93 and TAR Tat displ 0.6.
CCS(=O)(=O)N1CCCc2ccc(NS(=O)(=O)c3cc(OC)ccc3OC)cc21 was read as TAR Tat displ -0.11.
Cc1ccc(CNC(=O)Cn2nc(C)n3c(cc4occc43)c2=O)cc1 was read as CDC25B CDK2 inh 0.57 and TAR Tat displ 2.1.
For CCCCC1(C)OC(=O)C(=Cc2cc3c(cc2[N+](=O)[O-])OCO3)C(=O)O1 (stereo unspecified) the results were CDC25B CDK2 inh 20*.
For Clc1ccc2nc(SCCc3ccccc3)[nH]c2c1 the results were CDC25B CDK2 inh -2.5 and TAR Tat displ 1.2.
`C=CCOC(=O)C1=C(C)Nc2[nH]c(=O)[nH]c(=O)c2C1c1ccc(CC)cc1` (stereo unspecified) gave CDC25B CDK2 inh -1.7.
For CC(=O)Nc1nc(C)c(-c2csc(Nc3ccc(Cl)cc3)n2)s1 the results were CDC25B CDK2 inh -0.18 and TAR Tat displ -0.3.
CCOc1ccccc1C1C2=C(CCCC2=O)Nc2nc(SCc3ccccc3)nn21 (stereo unspecified) was read as CDC25B CDK2 inh 0.98 and TAR Tat displ 0.18.
Screening COc1ccc(NC(=O)C(C)Sc2nnc(Cc3c(C)nc4c(C)cccn4c3=O)n2C)cc1 (stereo unspecified) returned CDC25B CDK2 inh 7.2* and TAR Tat displ -0.94.
For COc1ccc(OC)c(NC(=O)NC(C)c2c(-n3cccc3)sc3c2CCCC3)c1 (stereo unspecified) the results were CDC25B CDK2 inh -5.1 and TAR Tat displ -0.12.
For O=C1C(=O)N(CC(O)CN2C(=O)C(=O)c3ccccc32)c2ccccc21 the results were CDC25B CDK2 inh 2.3 and TAR Tat displ 15*.
CC(C)CCNC(=O)C1(C)CCC(=O)N1Cc1ccc2c(c1)OCO2 (stereo unspecified) was read as CDC25B CDK2 inh -0.33 and TAR Tat displ -1.9.
`O=C(CCc1nc2sc3c(c2c(=O)[nH]1)CCCCC3)N1CCC(Cc2ccccc2)CC1` gave TAR Tat displ 4.3*.
For Fc1ccc(NC(=S)Nc2cccc3c(NC(=S)Nc4ccc(F)cc4)cccc23)cc1 the results were CDC25B CDK2 inh 18*.
Screening O=C(Cn1ncn2c(cc3sccc32)c1=O)NCc1ccccc1Cl returned CDC25B CDK2 inh 0.48 and TAR Tat displ 0.39.
